HP1b chromo inh: HTS for Inhibitors of HP1-beta Chromodomain Interactions with Methylated Histone Tails. AlphaScreen HP1-beta / biotin-H3K9me3 peptide binding. Potency, µM (doses to about 114 µM), hits mostly inhibitors. Chromobox protein homolog 1 (Homo sapiens), P83916. AID 540317, 2011. 0.56% of 390,000 active; note: nearly all actives have a fitted effect of over 70% in size
Target sequence (P83916 whole entry, looked up): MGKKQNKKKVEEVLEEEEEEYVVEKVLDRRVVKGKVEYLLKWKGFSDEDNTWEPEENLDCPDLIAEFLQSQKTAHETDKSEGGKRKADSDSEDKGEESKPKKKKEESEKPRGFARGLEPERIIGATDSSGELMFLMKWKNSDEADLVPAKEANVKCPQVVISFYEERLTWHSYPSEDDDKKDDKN
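Compound inhibition of the preformed complex between 50 nM HP1-beta and 50 nM biotinylated H3K9me3 peptide was read by AlphaScreen. Buffer was PBS pH 7.4 with 0.01% Tween-20. Incubations ran 30 min at room temperature, with 10 ug/mL donor/acceptor beads.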
G9a block: qHTS Assay for Inhibitors of Histone Lysine Methyltransferase G9a | Histone-lysine N-methyltransferase EHMT2 (Homo sapiens), Q96KQ7 | G9a H3K9 monomethylation, AlphaScreen, 2 h | Potency, µM (titrated, usually from 102 µM), actives largely listed as inhibitors | 8.8% of 350,000 active | AID 504332, 2011; note: nearly all actives have a fitted effect of over 75% in size
Target sequence (Q96KQ7 913-1193 limits assumed): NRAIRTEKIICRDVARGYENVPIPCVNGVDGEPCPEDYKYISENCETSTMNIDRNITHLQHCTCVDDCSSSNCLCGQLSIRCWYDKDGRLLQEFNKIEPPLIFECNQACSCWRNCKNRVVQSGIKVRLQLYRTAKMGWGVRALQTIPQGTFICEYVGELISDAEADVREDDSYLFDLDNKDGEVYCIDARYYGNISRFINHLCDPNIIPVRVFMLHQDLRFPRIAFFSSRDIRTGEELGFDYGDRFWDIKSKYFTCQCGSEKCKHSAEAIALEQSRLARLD
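Readings reflect AlphaScreen signal from monomethyl-H3K9 antibody detection. HMT at 20 nM; substrate b-H3K9 500 nM; cofactor SAM 20 uM; 2 h RT reaction; compounds tested as titrations in qHTS with 15 min preincubation.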
12-LOX inh: Primary qHTS assay for inhibitors of human arachidonate 12S-lipoxygenase (ALOX12): Round 2; Polyunsaturated fatty acid lipoxygenase ALOX12 (Homo sapiens), P18054; purified 12hLO, xylenol orange hydroperoxide absorbance; Potency, µM (series often up to 108 µM), hits mostly inhibitors; 1.1% of 580,000 active; AID 1671190, 2021
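Purified human 12hLO at 150 nM in 25 mM Hepes, 0.01% Triton X-100, pH 7.0, preincubated 15 min at room temperature with compound. Reaction started with 40 uM arachidonic acid, 30 min at room temperature. Hydroperoxide measured by Fe-xylenol orange, 573/405 nm absorbance ratio.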
BAZ2B inh: qHTS Assay for Inhibitors of BAZ2B; Potency, µM (highest dose often 114 µM), hits mostly inhibitors; AlphaScreen BAZ2B-H3K14Ac peptide displacement; 4.4% of 360,000 active; note: nearly all actives have a fitted effect of over 60% in size
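Multi-concentration screen (max 110 uM) measuring displacement of acetylated histone H3 peptide from BAZ2B by AlphaScreen, using 50 nM protein, 50 nM peptide and 10 ug/mL streptavidin donor plus Ni-chelate acceptor beads.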
Sfp inh: qHTS Assay for Inhibitors of Bacillus subtilis Sfp phosphopantetheinyl transferase (PPTase); 4'-phosphopantetheinyl transferase ffp (Bacillus subtilis), Q9F4F7; Biochemical Sfp PPTase activity, qHTS; Potency, µM, most hits filed as inhibitors; 3.5% of 310,000 active; AID 1490, 2009;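 note: the enzyme is Sfp with the accession as filed and its product quenches rhodamine fluorescence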
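Reaction rates are the 30-min fluorescence difference (ex 525, em 598 nm) in wells containing 15 nM Sfp, 5 uM rhodamine-CoA and 12.5 uM BHQ-2-YbbR at pH 7.6 with 10 mM MgCl2.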
JMJD2A Tudor: qHTS Assay for Inhibitors of JMJD2A-Tudor Domain; Lysine-specific demethylase 4A (Homo sapiens), O75164; AlphaScreen JMJD2A-Tudor / H3K4me3 peptide binding; 4.4% of 390,000 active; Potency, µM (doses to about 114 µM), usual class: inhibitors; note: nearly all actives have a fitted effect of over 50% in size
Each line names hits and unclear results; the compound was inactive in the other large screens; ! = a repeat was not active. In the library only some 8.7% were active in any assay of this set; here they are far more common. Calls come from the whole dose curve; as a rule, active = well fitted curve in the direction sought with a large enough effect; inconclusive = small, poorly fitted or top-dose-only effect, or another doubt; inactive = no such curve, though single readings can be large; an effect the other way counts as inactive or inconclusive.

CCNC(=O)C(C)NC(=O)CCNC(=O)N(C)Cc1ccccc1 (configuration not stated)	none (no result: HP1b chromo inh, G9a block, BAZ2B inh, Sfp inh, JMJD2A Tudor)
CCc1ccccc1NC(=O)Cn1cccc1-c1nc(-c2ccc(OC)c(F)c2)no1	none (no result: HP1b chromo inh, G9a block, BAZ2B inh, Sfp inh, JMJD2A Tudor)
NCCOc1ccccc1-c1ccccc1	12-LOX inh inconclusive
Cc1cc(C)n(-c2ccc(Oc3ccccc3)c(S(=O)(=O)O)c2)n1	G9a block inconclusive, JMJD2A Tudor 89µM
CCOC(=O)CCS(=O)(=O)c1nc(-c2ccccc2)cc(C(F)(F)F)n1	G9a block 2.8µM, 12-LOX inh inconclusive, Sfp inh 10µM
Cc1ccc2nc(N(CCCN(C)C)C(=O)c3ccc4ncsc4c3)sc2c1	G9a block 14µM, 12-LOX inh inconclusive, BAZ2B inh inconclusive, Sfp inh 40µM, JMJD2A Tudor 40µM
O=C(NC1CCCCC1)c1cc2sc3ccccc3c2s1	none (no result: HP1b chromo inh, G9a block, BAZ2B inh, Sfp inh, JMJD2A Tudor)
CCOC(=O)c1ccccc1-c1csc(NS(=O)(=O)c2ccc(Cl)cc2)n1	BAZ2B inh 56.2µM
COc1cccc(NC(=O)N2CCC(c3cc(-c4cccc(C)c4)n[nH]3)CC2)c1	none (no result: HP1b chromo inh, G9a block, BAZ2B inh, Sfp inh, JMJD2A Tudor)
CCN1CCN(C(=S)Nc2ccc(Cl)cc2)CC1	none
Cc1ccc2[nH]c(O)c(N=O)c2c1	none
N[C@@H](CS(=O)O)C(=O)O	G9a block 21µM!, 12-LOX inh inconclusive, Sfp inh 56µM (no result: HP1b chromo inh, BAZ2B inh, JMJD2A Tudor)
COc1ccc(C(CC(=O)Nc2ccc(OC)c(OC)c2)N2Cc3ccccc3C2=O)cc1 (configuration not stated)	BAZ2B inh 79.4µM (no result: Sfp inh)
CCN(CC)C(=O)[C@@H]1C[C@H](NC(=O)c2ccc[nH]2)CN1Cc1ccncc1	none (no result: HP1b chromo inh, G9a block, BAZ2B inh, Sfp inh, JMJD2A Tudor)
O=C1C(c2ccccc2)=C(c2ccccc2)c2ccccc21	none (no result: HP1b chromo inh, G9a block, BAZ2B inh, Sfp inh, JMJD2A Tudor)
CCc1nc2ccc(Cc3ccc4nc(CC)[nH]c4c3)cc2[nH]1	G9a block 45µM
CC1CCc2c(C(=O)Nc3cccc(-c4nn[nH]n4)c3)csc2C1 (configuration not stated)	G9a block 50µM
CS(=O)(=O)N1CCC(OC2CCN(C(=O)Nc3ccc(F)cc3)CC2)CC1	none (no result: HP1b chromo inh, G9a block, BAZ2B inh, Sfp inh, JMJD2A Tudor)
COc1cccc(CN2CCN(C(=O)CC(C)C)CC2)c1	G9a block 18µM, 12-LOX inh inconclusive, BAZ2B inh 56µM, JMJD2A Tudor 5.6µM
COc1ccc(-c2cc(NC=O)c3ncc(-c4ccc(OC)c(OC)c4)n3c2)cc1OC	none (no result: HP1b chromo inh, G9a block, BAZ2B inh, Sfp inh, JMJD2A Tudor)
O=C1CCC/C(=N\NC(=O)c2ccc(NS(=O)(=O)c3ccc(Br)cc3)cc2)C1	G9a block 79µM, Sfp inh inconclusive
O=c1/c(=C\c2cc([N+](=O)[O-])cc([N+](=O)[O-])c2O)sc2nc3ccccc3n12	HP1b chromo inh inconclusive, G9a block 6.3µM, BAZ2B inh 50µM, Sfp inh 22µM, JMJD2A Tudor 20µM (no result: 12-LOX inh)
COc1ccc(C(=O)N/N=C(\C)CC(=O)Nc2ccc(N(C)C)cc2)c(OC)c1	HP1b chromo inh inconclusive, BAZ2B inh 40µM, JMJD2A Tudor inconclusive
O=C1Nc2ccccc2C1=Nc1ccc(S(=O)(=O)Nc2nccs2)cc1	G9a block inconclusive, 12-LOX inh inconclusive, JMJD2A Tudor 56.2µM
Cc1cc(C(=O)N2CCC(Oc3ccc(C(=O)NC4CCCC4)cc3Cl)CC2)n(C)n1	none (no result: HP1b chromo inh, G9a block, BAZ2B inh, Sfp inh, JMJD2A Tudor)
Cc1cc(N2CCOCC2)ccc1/C=C1\SC(=O)N(C(C)C)C1=O	none
Cc1cn[nH]c1	G9a block 19µM, 12-LOX inh 3.4µM!, JMJD2A Tudor inconclusive
Cn1c2ccccc2c2c(C(=O)N3CCN(c4cccc(Cl)c4)CC3)cn(C3CCCCC3)c(=O)c21	none (no result: Sfp inh)

Screens as filed in PubChem BioAssay.
